# Results: article PMC7826789 (International Journal of Molecular Sciences, 2021)
# Test system: FLT1
row,SMILES,Kinases covered
1,CCS(=O)(=O)c1ccc(OC)c(Nc2ncc(-c3cccc(OC)c3)o2)c1 [GW580509X],FLT1
2,CCS(=O)(=O)c1ccc(OC)c(Nc2ncc(-c3cccc(F)c3)o2)c1 [GW621970X],FLT1
3,CCn1cc(-c2ccnc3[nH]c(-c4cccc(CN(C)C)c4)cc23)c(-c2ccc(NC(=O)N(C)C)cc2)n1 [GSK1070916],FLT1
4,O=C(Nc1ccccc1)Nc1cccc(Oc2ccc3nccn3n2)c1 [TPKI-39],FLT1

# Test system: GAK
row,SMILES,Kinases covered
1,CCCc1cc(N2CCCN(C)CC2)nc2sc3c(N)ncnc3c12 [BI00604564],GAK
2,O=C(O)/C=C/C(=O)O.OCCCNc1nccc(-c2c(-c3ccc(F)cc3)nn3cc(C(F)(F)F)ccc23)n1 [GW569293E],GAK
3,C#Cc1cccc(Nc2ncnc3cc(OC)c(OC4CCN(C)CC4)cc23)c1 [BI00007366],GAK
4,COc1cc(Nc2ccnc3ccc(Br)cc23)cc(OC)c1OC [CA93.0],GAK
5,COc1cc2ncnc(Nc3ccc(F)c(Cl)c3)c2cc1O[C@H]1CC[C@H](N)CC1 [BIBW3133BS],GAK
